NALP1 inh: blocks the NALP1 inflammasome reconstituted in yeast. AID 2071. 0.61% of 280,000 active. S. cerevisiae NALP1/ASC/caspase-1 growth, X-gal OD620, 72 h. inhibition, % at 10 µM; in the data active means inhibition mostly above about 24%, no sharp cut-off; inactive means mostly below about 32%
NLRP3 yeast inh: inhibitors of NALP3 inflammasome in yeast; Yeast reconstituted NLRP3/ASC/caspase-1, beta-gal luminescence, 24 h; 0.39% of 330,000 active; inhibition, % at 10 µM;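 active means inhibition of 50% or more; inactive means inhibition below 50%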;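 further: plate controls were induced DMSO wells for no effect and uninduced yeast grown without galactose for full effect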
TIM10 inh: inhibits growth of TIM10 yeast strain | 1.4% of 330,000 active | inhibition, % at 10 µM | S. cerevisiae TIM10 strain growth, BacTiter-Glo luminescence, 24 h;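 active means inhibition of 40% or more at the single tested concentration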;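 further: wild-type TIM10 isogenic control strain grown at permissive 25 °C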
tim23-1 inh: tim23-1 yeast growth inhibition; 1.3% of 330,000 active; S. cerevisiae tim23-1 growth, BacTiter-Glo luminescence, 24 h; AID 463212; inhibition, % at 20 µM;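 active means growth inhibition of the mutant yeast at or above 50%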;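 further: temperature-sensitive mutant grown at 25 °C; plate controls were DMSO-treated mutant yeast for no effect and medium wells lacking yeast for full effect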
tim10-1 inh: growth inhibitors of tim10-1 mutant yeast | 2.2% of 330,000 active | AID 463190 | S. cerevisiae tim10-1 ts strain growth, BacTiter-Glo, 24 h | inhibition, % at 20 µM;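 active means inhibition of at least 40%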;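 further: mutant grown at 25 °C; 0% = DMSO wells with yeast and 100% = wells holding no yeast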
tim10-1 confirm: tim10-1 yeast growth inhibition, confirmed; shares compounds with tim10-1 inh; S. cerevisiae tim10-1 ts strain growth, BacTiter-Glo, 24 h; inhibition, % at 20 µM; 56% of 7,400 active; AID 463213;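 active means inhibition of yeast growth at or above a set limit in either of two repeat tests at 20 µM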;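 further: tim10-1 mutant grown at permissive 25 °C to find synthetic lethal compounds; 0% = DMSO yeast wells and 100% = medium wells without yeast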
* hit, by the source's call; . = no result shown. An excerpt weighted towards active compounds, which were near 4.1% of everything screened.

SMILES	NALP1 inh	NLRP3 yeast inh	TIM10 inh	tim23-1 inh	tim10-1 inh	tim10-1 confirm
Nc1ccc2nc(-c3ccccc3)[nH]c2c1	2.0	17.8	9.0	2.1	-10.5	.
C=CC[C@H](CC(=O)N[C@H](CO)Cc1ccccc1)C(=O)N[C@@H](COC(=O)[C@@H](CC=C)Cc1ccc(F)cc1)Cc1c[nH]c2ccccc12	.	7.8	-2.5	5.1	2.7	.
COc1cccc(NC(=S)Nc2cc(C)cc(C)n2)c1	17.7	36.0	-13.9	-0.6	14.6	.
COc1ccc(C)cc1NC(=O)c1ccc(CN2CCN(c3ccccc3)CC2)cc1	52.1	34.4	21.2	36.2	46.3*	29.9
CC(=O)c1sc(N/N=C2\CC3CC2C(C)C3(C)C)nc1C (stereo unspecified)	-15.8	14.8	18.3	19.6	45.1*	28.5
Cc1ccn2c(NC(C)(C)C)c(-c3cccs3)nc2c1	-1.6	16.3	18.9	42.2	44.3*	27.2
COc1ccc(S(=O)(=O)NNC(=S)NCCc2ccccc2)c(OC)c1	1.6	12.9	3.1	0.4	-0.7	.
CCOC(=O)CN1C(c2ccc(O)cc2)Nc2ccc(Br)cc2C1c1ccccc1 (stereo unspecified)	24.0	1.4	32.3	43.9	46.4*	17.9
O=C(NCCC1=CCCCC1)C1CCCN(c2nc3ccccc3o2)C1 (stereo unspecified)	-3.4	19.3	14.0	34.9	49.3*	34.6*
COc1ccc(OC)c(NC(=O)c2cccc3c2C(=O)N(C2CCCCC2)C3)c1	14.5	21.2	25.1	28.7	53.8*	11.2
COc1ccc(/C=C2/CCc3ccccc3C2=O)cc1OC	49.0	20.7	21.0	40.5	16.8	.
COC(=O)C1=C(C)N=c2s/c(=C3\C(=O)Nc4ccccc43)c(=O)n2C1c1ccccc1 (stereo unspecified)	5.5	35.9	18.2	39.3	40.0*	7.7
CC(C)(C)NC(=S)N/N=C\c1ccc(-c2ccc([N+](=O)[O-])cc2)o1	.	9.3	32.5	44.8	40.4*	32.8*
Cc1cccc2cc3c(N)c(C(=O)N4CCOCC4)sc3nc12	10.7	12.2	16.2	35.5	42.1*	33.7*
COc1ccccc1C(=O)Nc1ccc(S(=O)(=O)N2CCCC2)cc1	-5.4	27.9	37.1	22.0	27.1	.
NS(=O)(=O)c1ccc(NCc2ccccc2OCc2ccc(F)cc2)cc1	9.8	1.2	8.7	38.1	43.9*	19.3
Brc1ccc(/C=N/Nc2ccc3ccccc3n2)cc1	18.1	19.3	16.0	34.6	47.6*	14.0
COc1cc(-c2c(NC(=O)c3ccco3)oc3c(C)cccc3c2=O)cc(OC)c1OC	12.4	13.6	12.5	13.7	6.9	.
CCN1CCCC1CNC(=O)c1cc2c(C)nc3ccccc3c2o1 (stereo unspecified)	10.7	-0.2	3.4	23.6	6.2	.
Cc1ccc2nc(NC(=S)NC(=O)c3ccco3)sc2c1	18.9	.	.	.	.	.
Cc1ccc(-c2csc3ncnc(Nc4ccc(N5CCOCC5)cc4)c23)cc1	8.5	13.8	29.1	43.4	40.0*	36.4*
COc1ccc(Cn2nnnc2CN2CCC(c3nc4ccccc4s3)CC2)cc1	-17.4	4.1	29.8	9.8	40.8*	18.1
Clc1ccc(-c2n[nH]c3c2CCC3)c(Cl)c1	11.9	17.6	14.7	32.9	40.9*	25.2
CCCCOc1ccc(C2=CSC3=NCCN23)cc1[N+](=O)[O-]	11.6	5.7	-5.5	-9.2	-24.0	.
CN1C[C@@H]2C(c3ccccc3)C3(c4ccccc4)CC2(C3)[C@H]1c1ccccc1 (stereo partly specified)	.	27.5	33.5	22.7	52.5*	31.8*
SMILES	NALP1 inh	NLRP3 yeast inh	TIM10 inh	tim23-1 inh	tim10-1 inh	tim10-1 confirm
Cc1[nH]n(-c2ncc(-c3ccc(Cl)cc3)s2)c(=O)c1C(c1ccc(Cl)cc1)C(C#N)C#N (stereo unspecified)	18.0	4.9	27.3	43.4	39.4	.
COC(=O)c1ccc(N2CCN(c3ccccc3)CC2)c(N)c1	-7.5	13.4	-5.0	-8.3	79.6*	7.8
O=[N+]([O-])c1ccc(COc2ncnc3ccccc23)cc1	4.6	1.4	-36.7	-4.8	-25.1	.
COc1ccc(/C=N\NC(=O)c2ccccc2OC)cc1COc1ccccc1C	21.0	14.8	7.5	16.1	11.5	.
CC(C)c1ccc(/C=N/n2c(COc3ccccc3)n[nH]c2=S)cc1	3.1	37.2	17.8	31.5	42.6*	20.6
CCOc1ccc(NC2=C(OC)C(=O)c3ccccc3C2=O)cc1	46.3	6.1	8.1	28.6	44.3*	9.1
Cc1ccccc1NC(=O)C(=O)c1cn(C)c2ccccc12	1.6	9.1	2.9	2.8	-3.6	.
OCCc1ccc(-c2ccc(Cl)cc2)o1	1.2	11.8	16.0	23.1	42.7*	25.2
Cc1ccc(/C=C(\C#N)c2nn(-c3ccccc3)c(N)c2C#N)cc1	18.6	22.7	24.9	29.1	40.4*	23.8
COc1cc([N+](=O)[O-])ccc1NC(=O)Nn1cnnc1	16.0	3.8	1.7	-10.5	-2.0	.
CC1=C(C(=O)N(C)C)C(c2ccc(C)s2)NC(=S)N1 (stereo unspecified)	-5.6	9.4	-6.0	2.4	-20.0	.
Cc1ccc(Nc2c(-c3ccccc3O)nc3cnccn23)cc1	3.4	20.8	13.8	46.9	40.1*	26.9
CN(C)c1ccccc1C(=O)c1ccccc1N(C)C	12.8	8.9	30.2	24.2	40.4*	21.8
O=C(NC(NNc1ccc([N+](=O)[O-])cc1)(C(F)(F)F)C(F)(F)F)c1ccc(Cl)cc1	-24.7	12.8	34.9	37.2	64.0*	50.8*
Oc1ccc(Br)cc1-c1n[nH]c(=S)n1Cc1ccccc1	-14.8	22.7	18.4	24.6	18.0	.
Cc1noc(NS(=O)(=O)c2ccc(NC(=O)Nc3ccc(Cl)c(Cl)c3)cc2)c1C	33.2	12.7	17.0	14.6	46.3*	38.0*
CCN(CC)S(=O)(=O)c1ccc(C(=O)NC2=C(C(=O)OC)SCC2)cc1	11.7	-20.5	23.4	25.6	41.8*	31.2
CCCOc1ccc2c3c(c(=O)oc2c1OCCC)CCCC3	25.8	30.2	-7.4	30.7	15.5	.
CCOC(=O)c1ccc(N2C(=O)C3C(C2=O)C(C(=O)c2ccc(Cl)cc2)N2CCCC32)cc1 (stereo unspecified)	6.6	18.2	32.0	26.4	42.0*	29.3*
CC(NC(=O)c1ccco1)C(=O)OCc1cccc(C(F)(F)F)c1 (stereo unspecified)	.	5.4	-5.6	19.1	-9.5	.
O=C(NNC(=S)Nc1ccc(Cl)cc1)c1ccccc1OC(F)F	25.9	14.4	32.1	42.0	42.5*	39.3*
O=C1CC(N2CCN(c3ccccc3Cl)CC2)C(=O)N1c1ccccc1 (stereo unspecified)	9.7	17.0	-11.9	11.0	49.5*	19.1

Screens (PubChem BioAssay)
